Among all 48,000 compounds or so, about 13,000 (27%) showed an effect of 50% or more. The list shows a part of the results.

The assay relates to Wolbachia pipientis. The experiment in a line: Anti-Wolbachia Cell-Based Screen. The assay is classed as functional. Also on record: scale not given: in the data most compounds retested in dose-response had high values. The note with it: 5 µM.
For the compound `CCc1nc(N)nc(N2CCCC3(CN(C)C(=O)O3)C2)c1C` (stereo not drawn), the “Percent Effect” value amounted to -2.167%.
Next, `COCCN1CCCC(O)(CN2CCN(c3ccncc3C)CC2)C1=O` (stereo not drawn): -3.963%; `COc1ccc(CC(=O)N2CCC(Nc3ccc(C)nn3)CC2)cc1`: 95.7%; `COC[C@@]12CC[C@@H](N3CCOCC3)C[C@H]1CCN(c1ncccc1Cl)C2`: 19.13%.
Next, `CCN1CCCC(C)(C(=O)NCCc2n[nH]c(=O)[nH]2)C1` (stereo not drawn): 34.99%; `COc1cccc(-c2n[nH]cc2C(=O)NC(C)CC(=O)O)c1` (stereo not drawn): -19.78%.
For the compound `COC1CCN(CCNC(=O)NC(C)c2ccc(F)c(F)c2)CC1` (stereo not drawn), the “Percent Effect” value was 2.95%.
`O=C1CCCN1CCN1CCCC(c2ccn[nH]2)C1` (stereo not drawn): the “Percent Effect” value is recorded as 1.781%.
Next, `N#CC1(C(=O)N2CCC(Nc3cccnn3)CC2)CCCCC1`: -1.01%; `Cc1noc(CN(C)Cc2cnc(N3CCOCC3)nc2)n1`: -9.212%.
With `Cc1cnccc1CN1C[C@@H](O)[C@H](Oc2ccccc2)C1`, the “Percent Effect” value was found to be -5.554%.
For the compound `CC(=O)NCC(=O)N1CCOCC(Cc2ccc3c(ccn3C)c2)C1` (stereo not drawn), the “Percent Effect” value is reported as 143.9%.
Take `Cc1ccn(-c2ccc(NCc3cccnc3N3CCCCC3)nn2)n1`: the “Percent Effect” value worked out at -6.636%.
Next, `CCS(=O)(=O)Nc1ccc2c(c1)OCC(C)(C)C(=O)N2C`: 121.3%.
With `Cc1ccc(C(=O)Nc2cc(C(N)=O)ccc2CN(C)C)cc1Cl`, the “Percent Effect” value stood at -14.19%.
Regarding `Cc1ccccc1CN(CCO)Cc1ncc[nH]1`, the “Percent Effect” value is reported as -0.936%.
For `CC(C)N1CCCCC1c1nc(N(C)C)ncc1I.Cl` (stereo not drawn), the “Percent Effect” value was found to be 76.51%.
Next, `COCCN1CCc2ncc(CN(C)C)n2CC1`: -10.98%; `CN(C)c1ccc(CC2CCCN(c3cnccn3)C2)nn1` (stereo not drawn): 93.08%.
Next, `CCc1nc(CN(C)C2CCN(CCn3cc(C#N)cn3)C2)no1` (stereo not drawn): 10.97%; `Cc1noc(C)c1NC(=O)NC1CCN(C(=O)OC(C)(C)C)CC1`: -1.211%.
Next, `CN(C)CCO[C@H]1C[C@@H](O)C12CCN(c1ncccc1Cl)CC2`: -1.379%; `CN(Cc1cccnc1)C1CC2(CCN(C(=O)c3cscn3)CC2)C1`: -13.69%; `Cn1ccnc1CN1CCN(Cc2ccccc2)[C@@H]2CS(=O)(=O)C[C@@H]21`: 89.31%.
Consider `Cc1nc2c(c(=O)n1C)CCN(C(=O)CCc1ccccc1O)CC2`, for which the “Percent Effect” value is on record as -32.69%.
Turning to `Cn1cc(CN2CCCn3cnc(CN4CCCC4=O)c3C2)cn1`, the “Percent Effect” value is -11.95%.
Next, `COC(=O)c1cc2n(n1)CCN(C(=O)c1csc(CN(C)C)n1)C2`: 85.52%.
Next, `Cn1nccc1C(=O)N1CCC(n2cc(-c3ccsc3)nn2)CC1`: -17.39%.
Next, `CN(C)C[C@@H]1CN(C(=O)Cc2ccc3ccccc3c2)C[C@@H]1CO`: -10.12%; `CCCc1nnc(NC2CCN(Cc3ccc(F)c(F)c3)CC2)o1`: -13.59%.
On to `CCOCC1CN(S(C)(=O)=O)Cc2nn(C)cc21` (stereo not drawn), for which the “Percent Effect” value is listed as -37.27%.
On to `C(=C\c1ccc(CN2CCCC2)cn1)/c1ccccc1`, for which the “Percent Effect” value is -4.188%.
Regarding `Cc1ccc(CC(=O)N2CCC(Nc3ccc(C)nn3)CC2)cn1`, the “Percent Effect” value is recorded as 105.9%.
Next, `CNC(=O)[C@@H]1[C@@H](c2ccccc2)CN2CCN(Cc3ccccn3)C[C@H]12`: 89.14%; `C=C(C)COc1cccc(CN(CC)Cc2noc(C)n2)c1`: -43.03%; `c1cnn(Cc2nnc3n2CCCN(c2nccs2)C3)c1`: -8.945%.
Next, `CCC(=O)NC(CC(C)C)c1cccs1` (stereo not drawn): 11.67%; `O=S(=O)(CC1CCOCC1)NCc1ccnc(O)c1`: 1.758%; `CNc1nc(CNC(=O)Nc2ccccc2-c2noc(C)n2)cs1`: 2.213%.
Next, `O=C(O)C(F)(F)F.c1ccc(N2CCOC3(CCCN(c4nncs4)C3)C2)nc1` (stereo not drawn): -13.18%.
In the case of `O=C(CCNc1ncccn1)N1CCCC(n2ccnc2)C1` (stereo not drawn), the “Percent Effect” value was -7.544%.
For `Cc1nc(N2CCC3(CCOC3)C2)c2cc[nH]c2n1` (stereo not drawn), the “Percent Effect” value is 96.01%.
As to `Cc1ccc2c(n1)N(CC(C)C)CCN(C(=O)Cc1ccccn1)C2.O=C(O)C(F)(F)F.O=C(O)C(F)(F)F`, the “Percent Effect” value is recorded as 1.939%.
For the compound `Cn1nc(CN2CCCCC2)c2c1CN(C(=O)Nc1cccc(F)c1)C2`, the “Percent Effect” value amounted to -11.17%.
As to `CC(C)(C)NC[C@@H]1CCC[C@@H]2CN(Cc3csnn3)C[C@@H]21.O=C(O)C(F)(F)F.O=C(O)C(F)(F)F`, the “Percent Effect” value is reported as 1.989%.
Next, `Nc1nc2c(c(NCc3ccncc3)n1)CCCC2`: -16.82%; `O=C(Nc1ccnc(OC2CCOC2)c1)c1cc(F)ccc1F` (stereo not drawn): -0.1893%.
For `CCc1nnc(NCc2cccc(OC)c2OC)o1`, the “Percent Effect” value is recorded as 1.756%.
Next, `Cc1occc1C(=O)N1CCC2(CCN(Cc3ccccn3)C2=O)C1.O=C(O)C(F)(F)F` (stereo not drawn): 103.9%; `c1cc(-c2nnc([C@H]3CCN(C4CCOCC4)C3)o2)ccn1`: -3.579%.
For `CCO[C@H]1C[C@@H](O)C12CCN(S(=O)(=O)c1ccccc1OC)CC2`, the “Percent Effect” value is on record as -9.049%.
With `O=C(Nc1ccccc1)C1CCCN(c2cc(-n3cncn3)ncn2)C1` (stereo not drawn), the “Percent Effect” value is -3.274%.
On to `COCC(=O)N1CCC(c2nc3ccc(-c4ccncc4)cn3n2)CC1.O=C(O)C(F)(F)F`, for which the “Percent Effect” value is listed as 3.081%.
Next, `Cc1nc(NCc2nnc(C)n2C)c2c(CC(C)C)csc2n1`: 119.2%.
Next, `O=C1OCCN1Cc1cccc(C(F)(F)F)c1F`: -20.92%; `CC(=O)Nc1ccc2nn(C(C)C)cc2c1`: 3.305%.
With `O=C(c1ccc(-n2cc(Br)cn2)cc1)N1CCN(c2cnccn2)CC1`, the “Percent Effect” value is recorded as 12.88%.
Next, `Cn1cc(Cl)c(CN2CCCC(Cn3cc(CO)nn3)C2)n1` (stereo not drawn): -2.88%; `CC(C)(O)CN1CCN(C(=O)COCC(F)(F)F)CC1`: 2.26%; `COCCCS(=O)(=O)N1CCN(C(=O)CO)CC1`: -3.721%.
Regarding `CCc1c(C)nn(CCNC(=O)C2CCCN(C(=O)N(C)C)C2)c1C` (stereo not drawn), the “Percent Effect” value is reported as -3.279%.
Next, `Cn1ccc2c(-c3ccc(NC4CC4)nn3)ccnc21`: -7.533%; `COC(=O)c1ccoc1CN(C)CC(=O)NC1CC1`: 113.9%.
For the compound `CCc1n[nH]c(C2CN(Cc3csc(C4CCCC4)n3)CCO2)n1` (stereo not drawn), the “Percent Effect” value is 5.778%.
On to `CSc1cc2c(cc1NC(=O)NCCn1ccnc1)OCCO2`, for which the “Percent Effect” value is 8.638%.
Next, `CCCNC(=O)C(C)Nc1ccc(COCC)cc1` (stereo not drawn): -5.955%.
For `Cc1nc(NCCSc2cnn[nH]2)c2c(C)noc2n1`, the “Percent Effect” value is listed as -13.5%.
Consider `CCN1CCCC(c2nc(O)c3cc(C)ccc3n2)C1` (stereo not drawn), for which the “Percent Effect” value turned out to be 115.3%.
Next, `Cc1nc(CN2CCCN(CC(=O)Nc3ccncc3)CC2)no1`: -12.37%; `COc1cccc(COCC(=O)N2CCCC(N3CCCC3)CC2)c1` (stereo not drawn): -3.543%; `Cc1ccc(CN(C)C(=O)C(C)n2ccnc2C(C)C)o1` (stereo not drawn): 90.15%.
Next, `CCOc1cc(CNC(C)c2ccc(F)cc2)ccn1` (stereo not drawn): -5.561%; `O=C(O)C(F)(F)F.O=C(c1ccoc1)N1CCC2(CCC(=O)N2Cc2ccncc2)CC1`: 2.988%; `CCOC(=O)[C@]12CCCN(Cc3nccs3)C[C@H]1CN(CCN(C)C)C2.O=C(O)C(F)(F)F.O=C(O)C(F)(F)F.O=C(O)C(F)(F)F`: 8.148%.
On to `O=C1c2cccnc2OC(CN2CCOCC2)CN1CC1CC1` (stereo not drawn), for which the “Percent Effect” value came out at 142%.
In the case of `O=C(CN1CCCNC1=O)Nc1ccccc1C(=O)C1CCCC1`, the “Percent Effect” value is reported as 8.695%.
Next, `Cc1nnc(NC(=O)NCc2ccc(N3CCN(C)CC3)nc2)s1`: 5.046%; `c1ccc(CCN2CCN(c3ccc4nncn4n3)CC2)nc1`: -2.088%; `Cc1nn(CCC#N)c(C)c1CCC(=O)N(C(C)C)C1CC1`: -0.4171%.
With `Cc1cnc(C)c(-c2cc(O)c3c(c2)CN(Cc2nccs2)CCO3)n1`, the “Percent Effect” value worked out at 17.73%.
Next, `Cc1ncsc1CCN(C)C(=O)c1ccc(CN2CCCCC2)cc1`: -41.8%.
Next, `CN(C)CCC1CCCCN1Cc1cnc(-c2ccccn2)nc1` (stereo not drawn): -28.12%.
Next, `Cc1cc(C)n(C2CCCN(C(=O)CCCc3ccccn3)C2)n1` (stereo not drawn): 93.32%; `CC(C)c1nc(CCN(C)c2nccc(N3CCCC(O)C3)n2)no1` (stereo not drawn): 96.48%; `O=C(N[C@@H]1CNCCC[C@H]1O)c1ccc(OCCN2CCCC2)cc1`: 0.07573%.
For the compound `Cn1cc(C(=O)NC2CCN(C(=O)NCCSC(F)(F)F)CC2)cn1`, the “Percent Effect” value is on record as 19.88%.
For the compound `COc1cc(OC)cc(C(=O)NCCCNc2ncccn2)c1`, the “Percent Effect” value turned out to be 15.23%.
Next, `CN1[C@H]2CC[C@@H]1CN(C(=O)c1sccc1S(N)(=O)=O)CC2`: -9.156%; `Cc1cc(I)cnc1NC(=O)C(C)(C)C`: -4.531%.
With `COCCNC(=O)[C@@H]1C[C@H]2[C@H](CCN2c2cc(OC)ncn2)O1`, the “Percent Effect” value is 102.9%.
Next, `CCc1nc2n(n1)CC(NCc1cc(OC)c3c(c1)OCO3)CC2` (stereo not drawn): 105%; `COc1ccnc(N2CCN(C(=O)c3cnc(C4CC4)s3)CC2)n1`: -14.05%; `CCCS(=O)(=O)N1C[C@@H](c2nc(C)no2)C[C@H]2OCC[C@H]21`: 120.5%.
Next, `CC(C)N1CCC(Cc2cc(-c3ccccc3C(=O)O)ncn2)CC1`: -18.63%; `O=C(c1ccoc1)N1C[C@@H]2CN(c3ncccn3)C[C@@H]2C1`: -12.12%.
Next, `CCc1cccc2cc(CNCCCN3CCOCC3)c(=O)[nH]c12`: 109.4%.
Consider `Cc1ccc(N2CCc3ncnc(C4CC4)c3CC2)nn1`, for which the “Percent Effect” value worked out at 109.7%.
`CC(C)NC(=O)Nc1ccc2c(c1)ncn2CC(=O)NCCN(C)C`: the “Percent Effect” value was found to be 117%.
